Source: PubChem
DT40 TDP1 CPT: DT40-hTDP1 cell growth loss with CPT | chicken DT40 Tdp1-/-;hTDP1 cells + 20 nM CPT, ATP luminescence, 48 h | Potency, µM (doses to about 46.2 µM), for inactives: at the highest dose activity change, negative = growth inhibition, actives largely listed as inhibitors | 12% of 420,000 active | AID 686979; further: nearly all actives have a fitted effect of over 55% in size
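Chicken DT40 Tdp1-/- cells stably complemented with human TDP1 were seeded at 400 cells/well in medium containing 20 nM camptothecin, exposed to pin-transferred compounds, and grown at 37 °C for at least 48 hr. Viability was read as ATP luminescence.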
HT1080NT lethal: kills 2HG-producing HT-1080-NT fibrosarcoma cells. Potency, µM (top dose mostly 46.1 µM), for inactives: at the highest dose activity, negative = less viability, actives largely listed as cytotoxic. AID 686970. HT-1080-NT fibrosarcoma viability, CellTiter-Glo ATP luminescence, 48 h. 1.6% of 360,000 active;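 further: NT is the 2HG producing partner of a matched IDH1 knockdown line; 0% = DMSO-treated cells and -100% = media-only wells without cells; nearly all actives have a fitted effect of over 55% in size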
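750 cells/well, RPMI + 5% FBS; 2 h settle, compound pin-transfer, 48 h at 37 degrees C. CellTiter-Glo 10 min RT, luminescence. Normalized to DMSO and media-only wells.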
KB-3-1 cytotox: kills parental KB-3-1 adenocarcinoma cells; Potency, µM (highest dose often 46.1 µM), actives largely listed as cytotoxic; 1.4% of 400,000 active; KB-3-1 viability, CellTiter-Glo ATP luminescence, 72 h; further: nearly all actives have a fitted effect of over 60% in size
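Luminescent ATP read-out (CellTiter-Glo) measures survival of drug-naive KB-3-1 cells after 72 h compound exposure at 37 °C. Titration series was screened from lowest to highest concentration, with DMSO vehicle plates as background controls.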
DT40 TDP1 no CPT: qHTS for Inhibitors of human tyrosyl-DNA phosphodiesterase 1 (TDP1): qHTS in cells in absence of CPT | DT40 Tdp1-/- hTDP1 cells, no CPT, ATP luminescence, 48 h | Potency, µM (series often up to 46.2 µM), inactives show top-dose activity change, negative = growth inhibition, actives largely listed as inhibitors | 15% of 420,000 active | AID 686978, 2013; further: nearly all actives have a fitted effect of over 55% in size
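Chicken DT40 Tdp1-/- cells stably complemented with human TDP1 were seeded at 400 cells/well with DMSO in place of 20 nM camptothecin. After compound pinning, cells grew at least 48 hr at 37 °C; viability read by CellTiter-Glo luminescence.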
HT1080 IDH1KD tx: kills HT-1080 cells with IDH1 knockdown | HT-1080 IDH1 knockdown viability, ATP luminescence, 48 h | Potency, µM (top dose mostly 46.1 µM), for the others: at the highest dose activity, negative = toxicity, hits mostly cytotoxic | 2% of 360,000 active | AID 686971;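 further: 0% = DMSO wells and -100% = cell-free medium wells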
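HT-1080-IDH1KD cells (IDH1 knocked down), 750/well in RPMI with 5% FBS, treated with compound 48 h at 37 degrees C. Viability by CellTiter-Glo luminescence, normalised to DMSO and no-cell wells; concentration-response curves classed.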
KB-V1 MDR tox: kills drug-selected multidrug resistant KB-V1 cells. KB-V1 MDR cells viability, CellTiter-Glo, 72 h. Potency, µM (doses to about 46.1 µM), most hits filed as cytotoxic. 3.4% of 400,000 active. AID 1347076; further: nearly all actives have a fitted effect of over 60% in size
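Potencies derive from concentration-effect curves fitted to normalized luminescence (CellTiter-Glo) of KB-V1 cells treated for 72 h at 37 degrees C in phenol-red-free DMEM containing 10% FBS.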
Starred values were filed as active, the others as inactive; i = inactive; ? = inconclusive; . = no result shown; [ ] = dose if it differs, or a comment. An excerpt weighted towards active compounds, which were near 19% of everything screened. The call rests on the fitted dose curve; in most records, active means well fitted curve in the direction sought with a large enough effect; inconclusive means small, poorly fitted or top-dose-only effect, or another doubt; inactive means no such curve, though single readings can be large; an effect the other way counts as inactive or inconclusive. Unless noted, on the % scale 0 is the no-effect control and ±100 the full control effect; potency means the concentration at half of the fitted maximal effect.

SMILES	DT40 TDP1 CPT	HT1080NT lethal	KB-3-1 cytotox	DT40 TDP1 no CPT	HT1080 IDH1KD tx	KB-V1 MDR tox
Cc1ccccc1C(=O)NC1CC2CCCC(C1)N2CC(C)C (stereo unspecified)	?	2%	i	-26%	3%	i
Cc1ccc(C(=O)/C=C/c2cn(CN3CCN(C)CC3)c3ccccc23)cc1	-22%	?	i	?	?	i
COc1ccc(Cl)cc1NC(=O)CN1C(=O)CSc2ccc(S(=O)(=O)N3CCCC3)cc21	16µM*	.	.	23µM*	.	.
Cc1ccc(Nc2nc3ccccc3c(=O)s2)cc1C	16µM*	-4%	i	12µM*	-1%	i
Cc1ccccc1C(C(=O)NCc1ccccc1)N(Cc1ccco1)C(=O)c1ccccn1 (stereo unspecified)	?	-9%	i	15µM*	9%	?
CCOC(=O)c1noc2c1CCC2	22%	19%	i	14%	15%	i
O=C(NC1CCCC1)c1cc(COc2ccc3ncccc3c2)on1	3.7µM*	?	i	2.1µM*	?	?
COc1ccc(C2Nc3ccccc3C(=O)N2Cc2ccco2)cc1COc1ccccc1F (stereo unspecified)	?	-5%	?	?	-4%	?
Cn1c(=O)[nH]c(=O)c2c1nc(Br)n2CCOc1ccccc1	10µM*	-8%	?	16µM*	-8%	?
COc1ccc(C2CC(=O)Nc3c2c(=O)n(C)c2nc4ccccc4n32)cc1 (stereo unspecified)	.	.	i	.	.	i
CCOc1ccc(-c2cc3nc(C4CCN(C(=O)OC(C)(C)C)CC4)c(C(=O)Nc4ccc(C)cc4C)cn3n2)cc1	18µM*	.	i	21µM*	.	i
CSc1ncccc1C(=O)NC1CCCc2c1cnn2-c1ccc(C)c(C)c1 (stereo unspecified)	8.2µM*	?	i	7.3µM*	-3%	?
CC(C)[C@H](NC(=O)OC(C)(C)C)c1cc(C(=O)N2CCOCC2)c(N)s1	-30%	4%	i	?	20%	i
Cc1ccc(C(=O)/C=C/c2ccc(-c3ccc(C)cc3)o2)cc1	5.2µM*	0%	i	5.2µM*	-5%	i
COC(=O)[C@]12CCCCC=C1N(CCC1=CCCCC1)C(=O)[C@H](CC(=O)NCCC(C)C)C2	?	?	?	?	?	i
CCOC(=O)CSc1nc2sc3c(c2c(=O)n1Cc1ccccc1)CC(C)CC3 (stereo unspecified)	?	.	.	12µM*	.	.
COc1ccc(NC(=O)c2cc(-c3ccc(C)o3)nc3ccccc23)c(OC)c1	?	-26%	i	12µM*	?	?
C=CCN(c1ccccc1)S(=O)(=O)c1ccc(Cl)c(C(=O)OCC(=O)c2[nH]c(C)c(C(C)=O)c2C)c1	11%	-4%	?	?	-4%	i
COC(=O)c1ccc(COc2ccccc2/C=N/NS(=O)(=O)c2ccc(C)cc2)cc1	18µM*	-30%	i	?	?	18µM*
CC(=O)c1c(C(C)=O)c(C)n(-c2ccc(C)c(NC(=O)c3ccccc3Cl)c2)c1C	?	0%	i	?	-22%	3.7µM*
O=C(NCCCN1CCOCC1)/C(=C/c1ccc(-c2cccc([N+](=O)[O-])c2)o1)NC(=O)c1ccccc1	?	-29%	i	?	?	i
CCc1ccc(CN2CCC(n3nccc3NC(=O)c3ccccc3C)CC2)cc1	21µM*	2%	?	?	-23%	i
COc1ccc(-c2cn[nH]c2-c2ccc(O)cc2O)cc1OC	-2%	-11%	i	?	-1%	i
Cc1sc2nc(SCCN(C)C)n(-c3ccccc3)c(=O)c2c1-c1ccc(F)cc1	18µM*	-7%	i	26µM*	-8%	i
CCCCOc1ccc(CNC(=O)CN2CCSc3ccccc32)cc1	.	.	i	.	.	?
SMILES	DT40 TDP1 CPT	HT1080NT lethal	KB-3-1 cytotox	DT40 TDP1 no CPT	HT1080 IDH1KD tx	KB-V1 MDR tox
COC(=O)c1ccc(Nc2nc(C)nc3c2nnn3Cc2ccccc2)cc1	-2%	13%	i	-6%	11%	i
CNC(=O)C[C@H]1C(=O)N(Cc2ccccc2)C[C@@H]1C	1%	4%	i	-14%	5%	i
COc1ccc(NC(=O)c2nc(C)c(C3(C)CC(c4ccccc4)=NO3)s2)cc1 (stereo unspecified)	1µM*	?	4.6µM*	5.8µM*	?	?
Cc1ccc(Cl)cc1N1CCN(C(=O)CCc2nnc3n(C)c(=O)c4ccccc4n23)CC1	-29%	.	.	-32%	.	.
COc1ccccc1OCCn1c(C(C)Oc2ccccc2)nc2ccccc21 (stereo unspecified)	26µM*	.	i	?	.	i
Cc1cc2nc(-c3ccc(SCC(=O)Nc4ccc(S(=O)(=O)N5CCCC5)cc4)nc3)[nH]c2cc1C	-5%	?	i	13µM*	?	i
CCc1ccccc1NC(=O)CSc1ncc2c(n1)-c1ccccc1N(C)S2(=O)=O	?	.	i	?	.	i
Clc1ccc(-c2csc(-c3cccnc3)n2)s1	2%	29%	i	-19%	12%	i
O=C(c1ccc2c(c1)N(Cc1ccccc1)C(=O)c1ccccc1S2=O)N1CCC(Cc2ccccc2)CC1 (stereo unspecified)	6.5µM*	.	?	6.5µM*	.	?
CCOc1cc(C2Sc3ccccc3NC3=C2C(=O)c2ccccc23)ccc1O (stereo unspecified)	?	.	i	?	.	i
COc1ccc(-c2[nH]ncc2-c2nc(C)cs2)c(O)c1	-4%	-8%	i	-23%	-9%	i
CCOc1ccc(C(CN2CCOCC2)C(C)=O)cc1OC (stereo unspecified)	4.1µM*	21µM*	?	4.1µM*	10µM*	?
COc1ccc(CNC(=O)c2cnc(N3CCCC3)nc2C)cc1	13%	.	i	-15%	.	i
Cc1nc(NC(=O)c2ccccc2)sc1C1(C)CC(c2ccccc2F)=NO1 (stereo unspecified)	-97%	-3%	i	-95%	-2%	i
CCOc1ccc2c3c(c(=O)oc2c1OCC)CCCC3	?	-2%	i	?	10%[9.24 µM]	7.3µM*
COc1cccc2sc(N(CCCN(C)C)C(=O)c3ccc(S(=O)(=O)N4CCCc5ccccc54)cc3)nc12	?	18µM*	?	?	?	?
